Our source for the growth inhibition, inhibition and outcome values is PubChem BioAssay.

A number with no mark means an inactive call. For some of these results: Potency and affinity values are given separately. The source made the active and inactive calls. Unless noted, how the calls were made is not given here.

Test [1] is described as follows: antimalarial activity against Dd2 strain (AID 2302;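 active means growth inhibition above 50% at the single 2 µM test dose, taken to imply half-maximal potency below 2 µM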;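 further: 0% = DMSO untreated growth and 100% = chloroquine plus artemisinin killed control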). The note with it: P. falciparum Dd2 in RBCs, LDH growth readout, 72 h; at 2 µM; active compounds read high.
Test [2] is described as follows: human hepatoma cell viability loss – ATP luminescence, cytotoxicity control for P. falciparum antimalarial project, primary screen (AID 2303;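 active means inhibition above 50%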;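 further: 0% = DMSO wells and 100% = digitonin-killed cells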). The note with it: HepG2 viability, 24-48 h, at 10 µM, active compounds read high.
Test [3] addresses L-lactate dehydrogenase (Plasmodium falciparum (isolate CDC / Honduras)) (UniProt Q27743). The experiment in a line: PfLDH activity inhibition – cell lysate, 3D7 strain, counter-screen for P. falciparum growth inhibition project (AID 2304).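 Further: 0% = vehicle and 100% = reference inhibitor.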 The note with it: P. falciparum 3D7 crude extract, LDH APAD/NBT absorbance; at 2 µM; active compounds read high. In general terms: A counterscreen serves to expose hits that act by an unwanted route or on another target.

Test [4] is described as follows: inhibition of 3D7 malaria parasite growth – strain 3D7 (AID 2306).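 Further: 0% = DMSO wells and 100% = chloroquine plus artemisinin control wells.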 The note with it: P. falciparum 3D7 erythrocytic growth, LDH absorbance, 72 h; at 2 µM; active compounds read high.
The target of test [5] is Calcium-dependent protein kinase 1 (Plasmodium falciparum (isolate 3D7)) (UniProt P62344). The experiment in a line: PfCDPK1 kinase inhibitors, biochemical, TCAMS library (AID 1159585; cut-off not given, nearly all actives have IC50 up to about 0.98 µM;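 further: inhibitors leave more ATP so luminescence rises with inhibition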). The note with it: recombinant PfCDPK1, Kinase-Glo ATP depletion luminescence.
Test [6] has as its target Plasmodium falciparum protein kinase 6 (PK6, PF3D7_1337100) (UniProt Q8IDW1). The experiment in a line: PfPK6 kinase inhibitors, biochemical, TCAMS library (AID 1159586). The note with it: recombinant PfPK6, Kinase-Glo ATP depletion luminescence. (Kinase-Glo reads ATP consumption through a luciferase reaction.)
Test [7] concerns the target Protein kinase 7 (PK7), Plasmodium falciparum 3D7 (PF3D7_0213400) (UniProt Q7YTF7). The experiment in a line: inhibition of Plasmodium PK7 catalytic activity – biochemical, TCAMS antimalarial set, Kinase-Glo luminescence (AID 1159587). The note with it: recombinant PfPK7, Kinase-Glo ATP depletion luminescence.
In test [8] the target is Calcium-dependent protein kinase 4 (Plasmodium falciparum (isolate 3D7)) (UniProt Q8IBS5). The test is described as follows: PfCDPK4 kinase inhibitors, biochemical, TCAMS library (AID 1159588; cut-off not given, nearly all actives have IC50 up to about 0.91 µM). The note with it: recombinant PfCDPK4, Kinase-Glo ATP depletion luminescence.
Calcium-dependent protein kinase 4 (Plasmodium falciparum (isolate 3D7)), sequence (Q8IBS5 whole entry, looked up): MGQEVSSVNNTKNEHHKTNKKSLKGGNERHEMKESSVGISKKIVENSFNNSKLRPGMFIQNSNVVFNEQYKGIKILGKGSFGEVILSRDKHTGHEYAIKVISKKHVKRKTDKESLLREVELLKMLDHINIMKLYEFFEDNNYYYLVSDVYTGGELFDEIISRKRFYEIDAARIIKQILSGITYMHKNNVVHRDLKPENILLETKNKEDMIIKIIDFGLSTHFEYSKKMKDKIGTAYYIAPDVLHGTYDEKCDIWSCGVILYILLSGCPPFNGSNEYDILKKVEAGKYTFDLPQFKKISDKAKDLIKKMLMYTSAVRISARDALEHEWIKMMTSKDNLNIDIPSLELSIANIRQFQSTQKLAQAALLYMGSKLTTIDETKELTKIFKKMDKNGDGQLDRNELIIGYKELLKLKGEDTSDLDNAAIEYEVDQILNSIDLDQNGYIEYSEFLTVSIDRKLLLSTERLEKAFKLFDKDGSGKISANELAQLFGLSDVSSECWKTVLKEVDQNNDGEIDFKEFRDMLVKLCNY

Calcium-dependent protein kinase 1 (Plasmodium falciparum (isolate 3D7)), sequence (P62344 whole entry, looked up): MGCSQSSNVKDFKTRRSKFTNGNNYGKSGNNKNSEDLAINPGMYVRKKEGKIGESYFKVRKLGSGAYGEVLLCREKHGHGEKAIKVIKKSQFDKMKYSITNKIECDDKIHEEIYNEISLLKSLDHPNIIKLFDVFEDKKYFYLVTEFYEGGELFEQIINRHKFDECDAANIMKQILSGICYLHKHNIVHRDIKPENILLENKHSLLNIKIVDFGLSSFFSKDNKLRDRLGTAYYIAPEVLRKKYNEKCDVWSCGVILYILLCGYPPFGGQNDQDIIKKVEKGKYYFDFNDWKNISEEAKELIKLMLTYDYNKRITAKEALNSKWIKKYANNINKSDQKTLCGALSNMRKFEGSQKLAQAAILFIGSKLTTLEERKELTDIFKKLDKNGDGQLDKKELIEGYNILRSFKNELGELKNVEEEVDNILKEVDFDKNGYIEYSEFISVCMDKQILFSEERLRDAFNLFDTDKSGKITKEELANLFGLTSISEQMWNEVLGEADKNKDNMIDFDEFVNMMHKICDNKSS
Plasmodium falciparum protein kinase 6 (PK6, PF3D7_1337100), sequence (Q8IDW1 1-305): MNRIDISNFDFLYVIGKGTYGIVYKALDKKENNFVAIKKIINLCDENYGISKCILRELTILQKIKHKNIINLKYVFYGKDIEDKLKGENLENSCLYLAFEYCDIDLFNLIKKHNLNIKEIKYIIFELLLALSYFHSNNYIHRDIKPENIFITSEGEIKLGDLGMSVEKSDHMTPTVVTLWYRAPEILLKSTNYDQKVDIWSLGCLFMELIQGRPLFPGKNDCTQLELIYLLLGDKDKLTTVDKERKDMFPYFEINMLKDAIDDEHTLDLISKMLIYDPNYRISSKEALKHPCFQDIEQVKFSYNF
Protein kinase 7 (PK7), Plasmodium falciparum 3D7 (PF3D7_0213400), sequence (Q7YTF7 1-343): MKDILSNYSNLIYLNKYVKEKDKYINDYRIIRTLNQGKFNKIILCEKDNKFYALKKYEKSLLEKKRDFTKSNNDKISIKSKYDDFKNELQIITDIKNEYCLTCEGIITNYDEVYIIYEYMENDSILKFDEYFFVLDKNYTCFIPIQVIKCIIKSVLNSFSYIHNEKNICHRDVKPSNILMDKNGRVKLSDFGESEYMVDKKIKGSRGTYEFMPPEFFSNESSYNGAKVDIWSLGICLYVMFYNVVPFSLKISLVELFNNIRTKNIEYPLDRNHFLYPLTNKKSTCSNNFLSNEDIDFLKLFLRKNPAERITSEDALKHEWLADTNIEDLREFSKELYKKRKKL
L-lactate dehydrogenase (Plasmodium falciparum (isolate CDC / Honduras)), sequence (Q27743 whole entry, looked up): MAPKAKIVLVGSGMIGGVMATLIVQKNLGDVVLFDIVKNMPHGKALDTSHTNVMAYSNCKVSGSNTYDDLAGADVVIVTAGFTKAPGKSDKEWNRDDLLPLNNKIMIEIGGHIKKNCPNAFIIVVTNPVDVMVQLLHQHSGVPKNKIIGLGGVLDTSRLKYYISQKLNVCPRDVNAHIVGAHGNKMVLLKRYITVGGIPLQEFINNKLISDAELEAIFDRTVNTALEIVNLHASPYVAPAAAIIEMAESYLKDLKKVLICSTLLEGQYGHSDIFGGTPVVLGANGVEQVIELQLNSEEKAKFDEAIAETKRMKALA

For `O=C(Cc1cnc[nH]1)Nc1ccc(-c2ccc(-c3nc4ccc(F)cc4[nH]3)cc2)cc1`, the growth inhibition in test [1] is 91% (active); in test [4] it was 100% (active). Further, the results for the inhibition in test [2] and in test [3] were 39% and 0%, respectively. Also, the result in test [5], in test [6], in test [7] and in test [8] was inactive.
Turning to `c1ccc(-c2nnc(-c3ccccn3)nc2NC2CCCCC2)cc1`, the growth inhibition in test [1] is 80% (active); in test [4] it was 97% (active). In addition, the inhibition in test [2] was 74% (active); in test [3], 6%. The outcome in test [5], in test [6], in test [7] and in test [8] was inactive.
`O=C(Nc1ccc(Cl)c(Cl)c1)N[C@H]1CCN(CCCCCNC(=O)[C@@H]2C[C@H]2c2ccc(Cl)c(Cl)c2)C1`: the growth inhibition in test [1] was 8%; in test [4], 93% (active). Besides, the inhibition in test [2] was 42%; in test [3] it was 3%. Also, the outcome in test [5], in test [6], in test [7] and in test [8] was inactive.
In the case of `COc1ccc2nccc([C@@H](O)CN3CCC(NCc4ccc5nc[nH]c(=O)c5c4)CC3)c2c1`, the growth inhibition is 4% in test [1] and 99% (active) in test [4]. Also, the inhibition is 12% in test [2] and -13% in test [3]. The outcome in test [5], in test [6], in test [7] and in test [8] was inactive.
Turning to `Cc1cccc2[nH]c(-c3ccc(-c4cccc(NC(=O)c5cnn6cccnc56)c4)cc3)nc12`, the growth inhibition is 29% in test [1] and 91% (active) in test [4]. For the same compound, the inhibition in test [2] was 100% (active); in test [3], -4%. Moreover, the outcome in test [5], in test [6], in test [7] and in test [8] was inactive.
Regarding `Cc1[nH]cnc1CSCCNC(=NCCCCCCCCN=C(NC#N)NCCSCc1nc[nH]c1C)NC#N`, the results for the growth inhibition in test [1] and in test [4] were 48% and 81% (active), respectively. For the same compound, the inhibition in test [2] is 1%; in test [3], 0%. Also, the outcome in test [5], in test [6], in test [7] and in test [8] was inactive.
Turning to `CS(=O)(=O)c1ccc(-c2cnc(N)c(-c3ccc(O)cc3)c2)cc1`, the figures for the growth inhibition in test [1] and in test [4] were 94% (active) and 84% (active), respectively. The inhibition was 38% in test [2] and 2% in test [3]. Moreover, the result in test [5], in test [6], in test [7] and in test [8] was inactive.
As for `Cc1sc(N2CCCCC2)nc1C(=O)Nc1ccc(F)cc1C(F)(F)F`, the growth inhibition was 35% in test [1] and 86% (active) in test [4]. The inhibition in test [2] is -18%; in test [3], 2%. Also, the outcome in test [5], in test [6], in test [7] and in test [8] was inactive.
`CC(C)N1CCCN(C(=O)C2CCN(c3ccc(C(=O)N4CCCC4)cn3)CC2)CC1`: the results for the growth inhibition in test [1] and in test [4] were 12% and 86% (active), respectively. Besides, the inhibition in test [2] is 41%; in test [3], 1%. The result in test [5], in test [6], in test [7] and in test [8] was inactive.
On to `O=C(/C=C/c1ccc2ccccc2c1)NCCCCCN1CCC(c2c[nH]c3ccccc23)CC1`, for which the growth inhibition in test [1] is 4%; in test [4] it was 90% (active). The inhibition in test [2] was 18%; in test [3] it was 6%. For the same compound, the outcome in test [5], in test [6], in test [7] and in test [8] was inactive.
In the case of `COc1ccc(S(=O)(=O)NC2CCN(c3ccc(C(F)(F)F)cc3NC(=O)OCC(C)C)CC2)cc1`, the values for the growth inhibition in test [1] and in test [4] were 13% and 85% (active), respectively. Also, the results for the inhibition in test [2] and in test [3] were 19% and 3%, respectively. Also, the result in test [5], in test [6], in test [7] and in test [8] was inactive.
With `COc1cc(/C=C/C(=O)NC2CCC(N3CCC(c4ccccc4C)CC3)CC2)cc(OC)c1` (stereo not given), the growth inhibition in test [1] was 11%; in test [4], 89% (active). In addition, the inhibition in test [2] is 51% (active); in test [3] it was -4%. Besides, the result in test [5], in test [6], in test [7] and in test [8] was inactive.
As to `CC(C)(C)c1ccc(CN2CCCCC(NC(=O)c3cc(-c4ccccc4Cl)cs3)C2)cc1` (stereo not given), the values for the growth inhibition in test [1] and in test [4] were 98% (active) and 101% (active), respectively. Further, the inhibition in test [2] is 3%; in test [3], -1%. Moreover, the outcome in test [5], in test [6], in test [7] and in test [8] was inactive.
Take `CN1CCN(C(C(=O)NCc2cc(Cl)cc(Cl)c2)c2ccc(Nc3cccc(C(F)(F)F)c3)cc2)CC1` (stereo not given): the growth inhibition in test [1] was 98% (active); in test [4], 85% (active). Also, the inhibition in test [2] is 49%; in test [3], 5%. Also, the result in test [5], in test [6], in test [7] and in test [8] was inactive.
Turning to `O=C(Nc1ccc(Cl)cc1C(=O)Nc1ccncc1)c1ccc(Cl)cc1Cl`, the growth inhibition was 75% (active) in test [1] and 99% (active) in test [4]. In addition, the inhibition in test [2] was 8%; in test [3], -5%. The outcome in test [5], in test [6], in test [7] and in test [8] was inactive.
Turning to `CC1(C)N=C(N)N=C(N)N1OCCCCON1C(N)=NC(N)=NC1(C)C`, the growth inhibition in test [1] is 95% (active); in test [4], 97% (active). Further, the inhibition in test [2] was 54% (active); in test [3], 4%. In addition, the result in test [5], in test [6], in test [7] and in test [8] was inactive.
On to `CCCC(=O)c1cnc2cc(O)ccc2c1Nc1ccccc1C`, for which the growth inhibition in test [1] is 93% (active); in test [4] it was 99% (active). The values for the inhibition in test [2] and in test [3] were 14% and -8%, respectively. The outcome in test [5], in test [6], in test [7] and in test [8] was inactive.
On to `CNCCNCc1cccc(-c2ccc(-c3nc4c(C)cccc4[nH]3)cc2)c1`, for which the figures for the growth inhibition in test [1] and in test [4] were 21% and 98% (active), respectively. The values for the inhibition in test [2] and in test [3] were 17% and -1%, respectively. The result in test [5], in test [6], in test [7] and in test [8] was inactive.
`NOCCCCOc1ccc(Br)cc1`: the growth inhibition in test [1] was -1%; in test [4], 99% (active). For the same compound, the inhibition is 0% in test [2] and -2% in test [3]. For the same compound, the outcome in test [5], in test [6], in test [7] and in test [8] was inactive.
Consider `Cc1cccc2[nH]c(-c3ccc(-c4ccc(NC(=O)Nc5ccsc5)cc4)s3)nc12`, for which the growth inhibition was 88% (active) in test [1] and 100% (active) in test [4]. Further, the inhibition in test [2] was 74% (active); in test [3], 2%. The outcome in test [5], in test [6], in test [7] and in test [8] was inactive.

Broadly, the inhibition is the drop in the measured response relative to a control, in per cent.
